In PubChem BioAssay (EPA / NIEHS):
Records with an inconclusive call do not appear. Active and inactive are the calls of the source. The calls were made as follows, unless noted: active = hit-call score of the fitted dose curve at least 0.9, where 1 is the maximum; inactive = score below 0.9.

Experiments:
[1] = molecular target: Retinoic acid receptor RXR-alpha (Homo sapiens) (UniProt P19793); test: ATG_RXRa_TRANS: Attagene TRANS-FACTORIAL HepG2 Assay for human Retinoid X Receptor alpha (RXRa) (AID 2283012; active = hit-call score of the fitted dose curve at least 0.9, where 1 is the maximum)
Retinoic acid receptor RXR-alpha (Homo sapiens), sequence (P19793 whole entry, looked up, the tested form may be a part): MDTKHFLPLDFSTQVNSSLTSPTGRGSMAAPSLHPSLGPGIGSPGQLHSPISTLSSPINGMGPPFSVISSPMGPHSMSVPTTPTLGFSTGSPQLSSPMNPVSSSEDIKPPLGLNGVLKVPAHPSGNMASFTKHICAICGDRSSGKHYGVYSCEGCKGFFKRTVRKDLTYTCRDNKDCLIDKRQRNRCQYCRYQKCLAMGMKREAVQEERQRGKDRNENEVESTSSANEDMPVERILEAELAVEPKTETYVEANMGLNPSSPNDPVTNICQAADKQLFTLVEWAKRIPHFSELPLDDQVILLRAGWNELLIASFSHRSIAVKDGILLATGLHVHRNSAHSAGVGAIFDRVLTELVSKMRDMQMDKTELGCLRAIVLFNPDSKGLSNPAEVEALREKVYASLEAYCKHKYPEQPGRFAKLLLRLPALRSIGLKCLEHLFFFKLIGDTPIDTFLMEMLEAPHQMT
Summary of the method: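 Chimeric NR-GAL4 trans-activation in HepG2, 24 h treatment; reporter transcripts quantified by fluorescence on capillary electrophoresis, analysed for upward change from DMSO.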

[2] = molecular target: human Thyroid Receptor alpha (THRa1), THRA (gene 7067) (UniProt P10827); test: ATG_THRa1_TRANS: Attagene TRANS-FACTORIAL HepG2 Assay for human Thyroid Receptor alpha (THRa1) (AID 2283014; active = hit-call score of the fitted dose curve at least 0.9, where 1 is the maximum)
human Thyroid Receptor alpha (THRa1), THRA (gene 7067), sequence (P10827 whole entry, looked up, the tested form may be a part): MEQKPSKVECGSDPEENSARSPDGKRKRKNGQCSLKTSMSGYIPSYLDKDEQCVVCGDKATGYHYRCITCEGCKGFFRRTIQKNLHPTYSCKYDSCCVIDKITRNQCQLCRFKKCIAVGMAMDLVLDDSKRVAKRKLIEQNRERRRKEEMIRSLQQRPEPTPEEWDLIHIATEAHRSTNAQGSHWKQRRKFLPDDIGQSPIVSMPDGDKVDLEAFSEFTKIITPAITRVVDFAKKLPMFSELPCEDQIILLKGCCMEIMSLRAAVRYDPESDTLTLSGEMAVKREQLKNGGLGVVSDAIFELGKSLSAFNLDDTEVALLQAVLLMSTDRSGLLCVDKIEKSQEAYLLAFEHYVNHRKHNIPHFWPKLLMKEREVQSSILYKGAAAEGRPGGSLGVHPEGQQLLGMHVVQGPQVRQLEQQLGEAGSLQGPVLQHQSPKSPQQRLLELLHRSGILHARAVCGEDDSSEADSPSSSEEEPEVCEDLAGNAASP
Summary of the method: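 Measured here is mRNA from a GAL4-UAS reporter in transfected HepG2 cells carrying a Gal4-fused receptor, 24 h post-dose. DMSO served as negative control and baseline.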

[3] = read-out: E-selectin (Homo sapiens) (UniProt P16581); test: BSK_3C_Eselectin: BioMAP Diversity Plus: 3C Assay for Eselectin Biomarker Activity (AID 2283015); settings: primary human endothelial cells (HUVEC); actives raise or lower the signal
Summary of the method: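 Endpoint derived by bidirectional fitting against DMSO vehicle; signal is ELISA-detected E-selectin from primary HUVEC at 24 h post-dosing, with parallel SRB staining (0.1% SRB, 560 nm) flagging cytotoxicity.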

[4] = read-out: Interleukin-1 alpha (IL1a), IL1A (gene 3552); test: BSK_BE3C_IL1a: BioMAP Diversity Plus: BE3C Assay for Interleukin-1 alpha (IL1a) Biomarker Activity (AID 2283016); settings: primary human bronchial epithelial cells; actives raise or lower the signal
Summary of the method: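 Measured in human lung primary bronchial epithelial cells: IL-1a by ELISA at 24 h after dosing, with bidirectional fitting against DMSO.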

[5] = read-out: Monocyte Chemoattractant Protein-1 (MCP1), CCL2 (gene 6347); test: BSK_3C_MCP1: BioMAP Diversity Plus: 3C Assay for Monocyte Chemoattractant Protein-1 (MCP1) Biomarker Activity (AID 2283017); settings: primary human endothelial cells (HUVEC); actives raise or lower the signal
Summary of the method: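 Using human vascular primary endothelium, researchers measured MCP-1 by ELISA 24 h after treatment, with DMSO serving as negative control for bidirectional fitting.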

[6] = read-out: Monocyte Chemoattractant Protein-1 (MCP1), CCL2 (gene 6347); test: BSK_4H_MCP1: BioMAP Diversity Plus: 4H Assay for Monocyte Chemoattractant Protein-1 (MCP1) Biomarker Activity (AID 2283018); settings: primary human endothelial cells (HUVEC); actives raise or lower the signal
Summary of the method: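 Primary human umbilical vein endothelium is exposed to chemical for 24 h before MCP-1 is assayed by ELISA. Concentration-response fitted bidirectionally relative to DMSO.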

[7] = read-out: Human Leukocyte Antigen - DR isotype (HLADR), HLA-DRA (gene 3122); test: BSK_3C_HLADR: BioMAP Diversity Plus: 3C Assay for Human Leukocyte Antigen - DR isotype (HLADR) Biomarker Activity (AID 2283019); settings: primary human endothelial cells (HUVEC); actives raise or lower the signal
Summary of the method: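 Compound added to primary HUVEC cultures, 24 h incubation, then HLA-DR determined by ELISA; endpoint derived by bidirectional fitting relative to DMSO negative control.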

[8] = read-out: Interleukin-8 (IL8), CXCL8 (gene 3576); test: BSK_3C_IL8: BioMAP Diversity Plus: 3C Assay for Interleukin-8 (IL8) Biomarker Activity (AID 2283020); settings: primary human endothelial cells (HUVEC); actives raise or lower the signal
Summary of the method: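 Using DMSO-treated wells as the baseline, bidirectional curve fitting was applied to ELISA-measured IL-8 from human umbilical vein endothelial cultures sampled 24 h after compound addition.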

[9] = read-out: Monokine induced gamma interferon (MIG), CXCL9 (gene 4283); test: BSK_3C_MIG: BioMAP Diversity Plus: 3C Assay for Monokine induced gamma interferon (MIG) Biomarker Activity (AID 2283021); settings: primary human endothelial cells (HUVEC); actives raise or lower the signal;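 as to AC50: MIG protein level measured by immunoassay in the treated endothelial cultures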
Summary of the method: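 ELISA-measured MIG in dosed HUVEC 3C cultures at 24 h, analysed by bidirectional fitting with DMSO defining baseline activity.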

[10] = molecular target: human Vitamin D Receptor (VDR), VDR (gene 7421) (UniProt P11473); test: ATG_VDR_TRANS: Attagene TRANS-FACTORIAL HepG2 Assay for human Vitamin D Receptor (VDR) (AID 2283022; active = hit-call score of the fitted dose curve at least 0.9, where 1 is the maximum)
human Vitamin D Receptor (VDR), VDR (gene 7421), sequence (P11473 whole entry, looked up): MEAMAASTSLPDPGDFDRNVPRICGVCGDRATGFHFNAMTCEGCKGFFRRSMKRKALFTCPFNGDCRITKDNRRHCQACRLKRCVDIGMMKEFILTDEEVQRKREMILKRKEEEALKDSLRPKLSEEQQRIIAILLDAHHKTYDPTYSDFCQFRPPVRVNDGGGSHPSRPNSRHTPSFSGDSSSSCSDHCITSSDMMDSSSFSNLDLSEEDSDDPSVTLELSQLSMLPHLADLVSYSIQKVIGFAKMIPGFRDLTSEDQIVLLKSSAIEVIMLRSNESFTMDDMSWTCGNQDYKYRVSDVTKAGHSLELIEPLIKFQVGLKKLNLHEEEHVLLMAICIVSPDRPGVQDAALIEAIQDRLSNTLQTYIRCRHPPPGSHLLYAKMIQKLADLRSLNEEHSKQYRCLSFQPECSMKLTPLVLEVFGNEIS
Summary of the method: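 Multiplexed TRANS reporter in HepG2; 24 h treatment; reporter mRNA by RT-PCR plus capillary electrophoresis; upregulation scored relative to DMSO.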

[11] = BSK_3C_SRB: Viability Assessment in the BioMAP Diversity Plus: 3C Assay (AID 2283023); settings: primary human endothelial cells (HUVEC);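 also: cells read 24 h after compound dosing; fitted both ways against DMSO so a hit may be signal rise or drop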
Summary of the method: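 Overt cytotoxicity is gauged in parallel confluent HUVEC cultures by SRB total-protein staining at the time of biomarker measurement, 24 h after dosing. Gain or loss of signal is fitted versus DMSO.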

[12] = read-out: Matrix Metallopeptidase 1 (MMP1), MMP1 (gene 4312); test: BSK_BE3C_MMP1: BioMAP Diversity Plus: BE3C Assay for Matrix Metallopeptidase 1 (MMP1) Biomarker Activity (AID 2283024); settings: primary human bronchial epithelial cells; actives raise or lower the signal
Summary of the method: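 In this multiplexed primary-cell system, human bronchial epithelium received chemicals for 24 h before an ELISA for MMP1. Values reflect bidirectional fits normalised to the DMSO baseline.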

[13] = BSK_3C_Vis: BioMAP Diversity Plus: 3C Assay for Morphology Visualization (AID 2283025); settings: primary human endothelial cells (HUVEC);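 also: fitted both ways so gain or loss versus DMSO counts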;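 as to AC50: light microscopy image of cell morphology used as background control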
Summary of the method: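 Light-microscopy morphology readout, 24 h exposure, human primary umbilical vein endothelium; analysed relative to DMSO with bidirectional fitting.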

[14] = read-out: Pselectin, SELP (gene 6403); test: BSK_4H_Pselectin: BioMAP Diversity Plus: 4H Assay for Pselectin Biomarker Activity (AID 2283026); settings: primary human endothelial cells (HUVEC); actives raise or lower the signal
Summary of the method: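 Bidirectional fits against DMSO gave the endpoint. Cells: primary human umbilical vein endothelium, chemical-treated for 24 h before ELISA detection of P-selectin.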

[15] = BSK_4H_SRB: Viability Assessment in the BioMAP Diversity Plus: 4H Assay (AID 2283027); settings: primary human endothelial cells (HUVEC);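 also: cells exposed to compound for 24 h before staining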;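 as to AC50: curves fitted both ways versus DMSO so AC50 may be loss or gain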
Summary of the method: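 Cytotoxicity readout: sulforhodamine B (0.1%) staining of total protein after 10% TCA fixation, measured at 560 nm in human umbilical vein endothelium at 24 h. DMSO set the baseline; fitting was bidirectional.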

[16] = BSK_BE3C_SRB: Viability Assessment in the BioMAP Diversity Plus: BE3C Assay (AID 2283028); settings: primary human bronchial epithelial cells;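 as to AC50: fitted both ways so AC50 may mark signal gain or loss versus DMSO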
Summary of the method: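 SRB total-protein staining (0.1%, after TCA fixation) of chemically dosed human bronchial epithelial primary cells at 24 h; DMSO serves as the negative control for bidirectional curve fitting.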

[17] = read-out: Thrombomodulin, THBD (gene 7056); test: BSK_3C_Thrombomodulin: BioMAP Diversity Plus: 3C Assay for Thrombomodulin Biomarker Activity (AID 2283029); settings: primary human endothelial cells (HUVEC); actives raise or lower the signal
Summary of the method: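 In a multiplexed primary-cell system, human umbilical vein endothelium received chemical and was assayed 24 h later for thrombomodulin by ELISA. Parallel cultures were SRB-stained (0.1% SRB after 10% TCA fixation, read at 560 nm) to flag cytotoxicity.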

[18] = read-out: Urokinase-type plasminogen activator receptor (uPAR), PLAUR (gene 5329); test: BSK_4H_uPAR: BioMAP Diversity Plus: 4H Assay for Urokinase-type plasminogen activator receptor (uPAR) Biomarker Activity (AID 2283030); settings: primary human endothelial cells (HUVEC); actives raise or lower the signal
Summary of the method: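 Endpoint derived via bidirectional curve fitting against DMSO baseline; readout was ELISA detection of uPAR on umbilical vein endothelial cells at 24 h post-treatment, with SRB-stained parallel cultures assessing cytotoxicity.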

[19] = read-out: Vascular endothelial growth factor receptor 2 (Homo sapiens) (UniProt P35968); test: BSK_4H_VEGFRII: BioMAP Diversity Plus: 4H Assay for Vascular endothelial growth factor receptor 2 (VEGFR2) Biomarker Activity (AID 2283031); settings: primary human endothelial cells (HUVEC); actives raise or lower the signal;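 as to AC50: cell-surface VEGFR2 protein level quantified by ELISA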
Summary of the method: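 In this multiplexed HUVEC system, biomarker ELISA was performed after 24 h chemical exposure. Parallel SRB staining (TCA fixation, 560 nm) tracked cytotoxicity; DMSO served as baseline.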

Measured: AC50

E-selectin (Homo sapiens), sequence (P16581 whole entry, looked up): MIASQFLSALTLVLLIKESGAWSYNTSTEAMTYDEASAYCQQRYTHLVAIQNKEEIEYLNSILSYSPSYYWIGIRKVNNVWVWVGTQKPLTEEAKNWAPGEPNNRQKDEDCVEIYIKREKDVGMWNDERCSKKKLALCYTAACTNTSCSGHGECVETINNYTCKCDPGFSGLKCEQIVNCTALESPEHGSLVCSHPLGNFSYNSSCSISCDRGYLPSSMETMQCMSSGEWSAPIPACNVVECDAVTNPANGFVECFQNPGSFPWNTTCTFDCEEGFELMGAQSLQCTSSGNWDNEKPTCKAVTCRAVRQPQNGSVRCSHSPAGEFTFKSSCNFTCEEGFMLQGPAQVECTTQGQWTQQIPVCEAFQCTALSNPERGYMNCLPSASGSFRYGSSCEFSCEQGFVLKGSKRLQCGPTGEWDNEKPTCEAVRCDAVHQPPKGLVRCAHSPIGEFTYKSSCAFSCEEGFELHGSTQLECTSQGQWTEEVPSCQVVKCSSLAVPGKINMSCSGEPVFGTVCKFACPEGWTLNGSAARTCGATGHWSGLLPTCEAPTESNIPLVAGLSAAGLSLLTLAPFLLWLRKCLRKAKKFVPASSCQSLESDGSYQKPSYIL

O=C(O)c1cc(I)cc(I)c1I
inactive: [1] | [2]

O=C1C[C@@H]2OCC=C3CN4CC[C@]56c7ccccc7N1[C@H]5[C@H]2[C@H]3C[C@H]46
inactive: [1] | [2]

O=c1oc2ccccc2c(O)c1C(CC(O)c1ccc(-c2ccc(Br)cc2)cc1)c1ccccc1 (stereo unspecified)
inactive: [1] | [2] | [8] | [10] | [17]
active: [3] 19.1 µM | [4] 5.31 µM | [5] 10.5 µM | [6] 1.47 µM | [7] 8.28 µM | [9] 31.2 µM | [11] 10.7 µM | [12] 9.43 µM | [13] 12.6 µM | [14] 6.34 µM | [15] 12.7 µM | [16] 5.05 µM | [18] 6.9 µM | [19] 5.2 µM

Cc1cc(C(C)(C)c2ccc(O)c(C)c2)ccc1O
inactive: [1] | [2] | [9] | [10] | [12] | [16] | [17] | [19]
active: [3] 15.8 µM | [4] 15.7 µM | [5] 19.3 µM | [6] 12.5 µM | [7] 14.7 µM | [8] 18.2 µM | [11] 17 µM | [13] 18.7 µM | [14] 17.7 µM | [15] 14.3 µM | [18] 15.3 µM

N#CCCC(Br)(C#N)CBr (stereo unspecified)
inactive: [1] | [10] | [17]
active: [3] 10.6 µM | [4] 20 µM | [5] 7.55 µM | [6] 5.77 µM | [7] 3.16 µM | [8] 8.39 µM | [9] 12.7 µM | [11] 5.06 µM | [12] 20 µM | [13] 5.04 µM | [14] 6.62 µM | [15] 6.36 µM | [16] 20 µM | [18] 8.75 µM | [19] 5.39 µM

NNCCO
inactive: [1] | [2] | [10]

O=NN1CCOCC1
inactive: [1] | [2] | [10]

COCCl
inactive: [1] | [2]

C=CC(Cl)CCl (stereo unspecified)
active: [4] 0.14 µM
not listed: [2]
inactive: all other assays above
